The panel holds about 83,000 compounds, 20% with a hit somewhere; the sample as a whole holds those more often.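 Plates (96-well) were seeded with cells, treated with compound at one concentration, and incubated for 48 hours before percent growth was determined.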 Activity calls are given as the source filed them. Rule for the calls: active = growth percent below 10; inactive = the rest.
What was measured:
Assay in all cases: NCI-60 one-dose screen, 48 h (100 = growth as untreated, 0 = no growth, -100 = all killed)
Conditions in all cases: 10 µM unless noted
HCT-15 colon = tested on: HCT-15 colon
HT29 colon = tested on: HT29 colon
SNB-75 CNS = tested on: SNB-75 CNS
SNB-19 CNS = tested on: SNB-19 CNS
U251 CNS = tested on: U251 CNS
PC-3 prostate = tested on: PC-3 prostate
SK-MEL-5 melanoma = tested on: SK-MEL-5 melanoma
UACC-62 melanoma = tested on: UACC-62 melanoma
LOX IMVI melanoma = tested on: LOX IMVI melanoma
SK-MEL-28 melanoma = tested on: SK-MEL-28 melanoma

Measured: growth

COC(=O)/C=C1/SC(=Nc2ccc([N+](=O)[O-])cc2)N(CCc2c[nH]c3ccccc23)C1=O
inactive: HCT-15 colon 29.9% | HT29 colon 51.8% | SNB-75 CNS 84.3% | SNB-19 CNS 69.2% | U251 CNS 46.9% | PC-3 prostate 63.4% | SK-MEL-5 melanoma 84.9% | UACC-62 melanoma 51% | SK-MEL-28 melanoma 76.8%
active: LOX IMVI melanoma -9.3%

CC[C@H](C)[C@H](NC(=O)[C@@H](N)CCC(N)=O)C(=O)N[C@@H](Cc1ccc(O)cc1)C(=O)N[C@@H](CCCCN)C(=O)N[C@@H](CCCCN)C(=O)N[C@@H](Cc1ccc(O)cc1)C(=O)N[C@@H](CCCNC(=N)N)C(=O)N[C@H](C(=O)N[C@@H](Cc1c[nH]c2ccccc12)C(=O)N[C@@H](Cc1ccc(O)cc1)C(=O)N[C@@H](CCCNC(=N)N)C(=O)N[C@@H](CCCCN)C(=O)N[C@@H](C)C(=O)N[C@@H](Cc1c[nH]c2ccccc12)C(=O)N[C@@H](CCCCN)C(=O)N[C@H](C(=O)N[C@@H](CC(C)C)C(=O)NCC(=O)N[C@@H](CCCCN)C(=O)N[C@H](C(N)=O)C(C)C)C(C)C)[C@@H](C)O
inactive: HT29 colon 63.6% | SNB-75 CNS 15.5% | SNB-19 CNS 49.3% | U251 CNS 23.7% | LOX IMVI melanoma 69.8% | SK-MEL-28 melanoma 16.3%
active: HCT-15 colon 4.9% | PC-3 prostate -37% | SK-MEL-5 melanoma -38% | UACC-62 melanoma -71.2%

CCCn1nc(C(=O)N2CCCCC2)c2c1CCC(N1CCC(c3ccncc3)CC1)C2 (stereo not given)
inactive: HCT-15 colon 105% | HT29 colon 100% | SNB-75 CNS 96.1% | SNB-19 CNS 102% | U251 CNS 101% | PC-3 prostate 101% | SK-MEL-5 melanoma 102% | UACC-62 melanoma 112% | LOX IMVI melanoma 98.1% | SK-MEL-28 melanoma 115%

O=C1C(Nc2ccc(Cl)cc2)=C(I)C(=O)c2ncccc21
inactive: HT29 colon 43.1% | SNB-75 CNS 19.4% | SNB-19 CNS 69.3% | U251 CNS 30.3% | PC-3 prostate 37.1% | SK-MEL-28 melanoma 39%
active: HCT-15 colon -40.4% | SK-MEL-5 melanoma -39.8% | UACC-62 melanoma -7.27% | LOX IMVI melanoma -68.6%

COc1ccc(/C=N\Nc2nc(SCC(C)C)nc(-c3ccc(OC)cc3)c2C#N)cc1
inactive: HCT-15 colon 71% | HT29 colon 56.4% | SNB-19 CNS 31% | PC-3 prostate 53.6% | SK-MEL-5 melanoma 77.2% | UACC-62 melanoma 86.1% | LOX IMVI melanoma 31.9% | SK-MEL-28 melanoma 101%
active: SNB-75 CNS -23.3% | U251 CNS -7.88%

COc1ccc(-c2cc3cnc4ccccc4c3oc2=O)cc1
inactive: HCT-15 colon 92.3% | HT29 colon 96.8% | SNB-75 CNS 104% | SNB-19 CNS 99% | U251 CNS 94% | PC-3 prostate 92.5% | SK-MEL-5 melanoma 104% | UACC-62 melanoma 96.5% | LOX IMVI melanoma 97.6% | SK-MEL-28 melanoma 100%

COc1ccc(/C(C)=C(\c2ccc(OCCN3CCOCC3)cc2)c2ccc(OC(=O)C3CCCCC3)cc2)cc1
inactive: HCT-15 colon 102% | HT29 colon 102% | SNB-75 CNS 110% | SNB-19 CNS 107% | U251 CNS 103% | PC-3 prostate 104% | SK-MEL-5 melanoma 110% | UACC-62 melanoma 110% | LOX IMVI melanoma 102% | SK-MEL-28 melanoma 106%

O=C1/C(=C/c2ccc(-c3ccccc3C(F)(F)F)o2)SC(=S)N1CCc1ccc(O)cc1
inactive: HCT-15 colon 29.6% | HT29 colon 14.8% | SNB-75 CNS 29.2% | SNB-19 CNS 87.8% | U251 CNS 44.1% | PC-3 prostate 48.6% | SK-MEL-5 melanoma 84.4% | UACC-62 melanoma 47% | LOX IMVI melanoma 41.4% | SK-MEL-28 melanoma 69.5%

COc1cc(/C=N/NC(=O)CCN2c3ccccc3Sc3ccccc32)cc(OC)c1OC
inactive: HCT-15 colon 96.4% | HT29 colon 90% | SNB-75 CNS 91.6% | SNB-19 CNS 90.4% | U251 CNS 97.8% | PC-3 prostate 61.4% | SK-MEL-5 melanoma 76.5% | UACC-62 melanoma 62.6% | LOX IMVI melanoma 79.5% | SK-MEL-28 melanoma 97.5%

O=C1OCC2=C1C(c1cccc(C(F)(F)F)c1)c1cc3c(cc1N2CCO)CCC3 (stereo not given)
inactive: SNB-75 CNS 46% | SNB-19 CNS 23% | U251 CNS 12.4% | PC-3 prostate 21.7% | UACC-62 melanoma 41.7% | LOX IMVI melanoma 16.5% | SK-MEL-28 melanoma 52.8%
active: HCT-15 colon 6.24% | HT29 colon 1.24% | SK-MEL-5 melanoma 0.201%

Cc1ccc(Cc2cnc(NC(=O)c3cc(C)oc3C)s2)cc1
inactive: HCT-15 colon 39.1% | HT29 colon 51.3% | SNB-75 CNS 76.6% | SNB-19 CNS 84.2% | U251 CNS 66.9% | PC-3 prostate 72.8% | SK-MEL-5 melanoma 93.6% | UACC-62 melanoma 47.6% | LOX IMVI melanoma 68.9% | SK-MEL-28 melanoma 81.3%

Nc1nc2ccccc2c2c(=O)c3ccc(Cl)cc3sc12
inactive: HCT-15 colon 101% | HT29 colon 98% | SNB-75 CNS 96.3% | SNB-19 CNS 102% | U251 CNS 84.8% | PC-3 prostate 89.9% | SK-MEL-5 melanoma 104% | UACC-62 melanoma 92.5% | LOX IMVI melanoma 98% | SK-MEL-28 melanoma 110%

From PubChem BioAssay (NCI)
